Experimental data reported in PubChem BioAssay AID1159580 (chemical genetic matrix, 2015).
Where “and” joins values, the source holds several entries; their conditions need not be identical. Equal values may be shown once. Among all 5,500 compounds or so, about 2,000 (36%) were called active. Inconclusive results (about 18%) are left out. Rule as the data show it: active = normalized growth mostly below about 0.91 (no sharp cut-off); inconclusive = no clear call, values can overlap the other calls; inactive = mostly above about 0.92. This is one part of the list.

Assay: chemical genetic growth profiling, strain panel (AID 1159580);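 also: tested at 20 µM; growth read once vehicle control cultures reached saturation at 30 °C; 1 = growth at the plate median or of vehicle wells; lower values mean less growth of the strain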
Conditions: S. cerevisiae deletion strains, growth OD

**Q.** Which results are given for `COc1ccc2c(c1)OC/C(=C\c1ccc(OC)c(O)c1)C2=O`?
**A.** normalized growth (locus YAL013W, strain DEP1, stronger effect = lower value): 0.72 (active); normalized growth (locus YAL021C, strain ccr4, stronger effect = lower value): 0.985 (inactive); normalized growth (locus YAL026C, strain drs2, stronger effect = lower value): 0.865 (active); normalized growth (locus YAL030W, strain snc1, stronger effect = lower value): 0.935 (inactive); normalized growth (locus YBL061C, strain skt5, stronger effect = lower value): 0.905 (active); normalized growth (locus YBR009C, strain hhf1, stronger effect = lower value): 0.781 (active); normalized growth (locus YBR021W, strain FUR4, stronger effect = lower value): 0.796 (active); normalized growth (locus YBR023C, strain chs3, stronger effect = lower value): 0.88 (active); normalized growth (locus YBR171W, strain sec66, stronger effect = lower value): 0.919 (inactive); normalized growth (locus YBR229C, strain ROT2, stronger effect = lower value): 0.967 (inactive); normalized growth (locus YBR231C, strain swc5, stronger effect = lower value): 0.8 (active); normalized growth (locus YBR279W, strain paf1, stronger effect = lower value): 0.912 (active); normalized growth (locus YCL011C, strain gbp2, stronger effect = lower value): 0.857 (active); normalized growth (locus YCL016C, strain dcc1, stronger effect = lower value): 0.881 (active); normalized growth (locus YCL029C, strain bik1, stronger effect = lower value): 0.772 (active); normalized growth (locus YCL069W, strain vba3, stronger effect = lower value): 0.878 (active); normalized growth (locus YCR088W, strain abp1, stronger effect = lower value): 0.954 (inactive); normalized growth (locus YDL005C, strain med2, stronger effect = lower value): 0.984 (inactive); normalized growth (locus YDL035C, strain GPR1, stronger effect = lower value): 0.818 (active); normalized growth (locus YDL040C, strain nat1, stronger effect = lower value): 0.953 (inactive); normalized growth (locus YDL074C, strain BRE1, stronger effect = lower value): 0.534 (active); normalized growth (locus YDL101C, strain DUN1, stronger effect = lower value): 0.665 (active); normalized growth (locus YDL185W, strain tfp1, stronger effect = lower value): 0.909 (inactive); normalized growth (locus YDL192W, strain arf1, stronger effect = lower value): 0.748 (active); normalized growth (locus YDR001C, strain nth1, stronger effect = lower value): 0.953 (inactive); normalized growth (locus YDR069C, strain doa4, stronger effect = lower value): 0.97 (inactive); normalized growth (locus YDR101C, strain arx1, stronger effect = lower value): 0.855 (active); normalized growth (locus YDR137W, strain rgp1, stronger effect = lower value): 0.705 (active); normalized growth (locus YDR150W, strain NUM1, stronger effect = lower value): 0.894 (active); normalized growth (locus YDR159W, strain sac3, stronger effect = lower value): 0.8 (active); normalized growth (locus YDR162C, strain NBP2, stronger effect = lower value): 0.475 (active); normalized growth (locus YDR195W, strain ref2): 1.11 (inactive); normalized growth (locus YDR297W, strain sur2, stronger effect = lower value): 0.864 (active); normalized growth (locus YDR318W, strain mcm21, stronger effect = lower value): 0.574 (active); normalized growth (locus YDR334W, strain swr1, stronger effect = lower value): 0.894 (active); normalized growth (locus YDR335W, strain msn5, stronger effect = lower value): 0.943 (inactive); normalized growth (locus YDR388W, stronger effect = lower value): 0.913 (active); normalized growth (locus YDR392W, strain spt3, stronger effect = lower value): 0.206 (active); normalized growth (locus YDR502C, strain sam2, stronger effect = lower value): 0.69 (active); normalized growth (locus YEL003W, strain gim4, stronger effect = lower value): 0.806 (active); normalized growth (locus YEL037C, strain rad23, stronger effect = lower value): 0.954 (inactive); normalized growth (locus YEL061C, strain CIN8 (second series), stronger effect = lower value): 0.935 (inactive); normalized growth (locus YEL061C, strain CIN8, stronger effect = lower value): 0.623 (active); normalized growth (locus YER015W, strain faa2, stronger effect = lower value): 0.874 (active); normalized growth (locus YER016W, strain bim1, stronger effect = lower value): 0.949 (inactive); normalized growth (locus YER110C, stronger effect = lower value): 0.79 (active); normalized growth (locus YER111C, strain swi4, stronger effect = lower value): 0.964 (inactive); normalized growth (locus YER155C, strain BEM2 (second series), stronger effect = lower value): 0.448 (active); normalized growth (locus YER155C, strain BEM2, stronger effect = lower value): 0.301 (active); normalized growth (locus YER167W, strain BCK2, stronger effect = lower value): 0.816 (active); normalized growth (locus YFR010W, strain ubp6, stronger effect = lower value): 0.944 (inactive); normalized growth (locus YGL078C, strain dbp3, stronger effect = lower value): 0.878 (active); normalized growth (locus YGL086W, strain mad1, stronger effect = lower value): 0.517 (active); normalized growth (locus YGL167C, strain pmr1, stronger effect = lower value): 0.947 (inactive); normalized growth (locus YGL173C, strain kem1, stronger effect = lower value): 0.878 (active); normalized growth (locus YGL227W, strain vid30, stronger effect = lower value): 0.813 (active); normalized growth (locus YGL240W, strain doc1, stronger effect = lower value): 0.795 (active); normalized growth (locus YGL248W, strain PDE1, stronger effect = lower value): 0.603 (active); normalized growth (locus YGL253W, strain hxk2, stronger effect = lower value): 0.8 (active); normalized growth (locus YGR078C, strain PAC10, stronger effect = lower value): 0.487 (active); normalized growth (locus YGR135W, strain pre9, stronger effect = lower value): 0.684 (active); normalized growth (locus YGR229C, strain SMI1, stronger effect = lower value): 0.386 (active); normalized growth (locus YGR252W, strain gcn5, stronger effect = lower value): 0.545 (active); normalized growth (locus YHR013C, strain ard1, stronger effect = lower value): 0.783 (active); normalized growth (locus YHR027C, strain rpn1, stronger effect = lower value): 0.909 (active); normalized growth (locus YHR030C, strain SLT2, stronger effect = lower value): 0.399 (active) and 0.978 (inactive); normalized growth (locus YHR079C, strain IRE1 (second series), stronger effect = lower value): 0.831 (active); normalized growth (locus YHR079C, strain IRE1, stronger effect = lower value): 0.968 (inactive); normalized growth (locus YHR094C, strain hxt1, stronger effect = lower value): 0.812 (active); normalized growth (locus YHR129C, strain ARP1, stronger effect = lower value): 0.516 (active); normalized growth (locus YHR142W, strain chs7, stronger effect = lower value): 0.727 (active); normalized growth (locus YHR200W, strain rpn10, stronger effect = lower value): 0.864 (active); normalized growth (locus YIL066C, strain RNR3, stronger effect = lower value): 0.665 (active); normalized growth (locus YIL073C, strain SPO22, stronger effect = lower value): 0.631 (active); normalized growth (locus YIL125W, strain kgd1, stronger effect = lower value): 0.916 (active); normalized growth (locus YIR030C, strain dcg1, stronger effect = lower value): 0.854 (active); normalized growth (locus YJL092W, strain hpr5, stronger effect = lower value): 0.94 (inactive); normalized growth (locus YJL095W, strain BCK1 (second series), stronger effect = lower value): 0.899 (active); normalized growth (locus YJL095W, strain BCK1, stronger effect = lower value): 0.262 (active) and 0.961 (inactive); normalized growth (locus YJL115W, strain asf1, stronger effect = lower value): 0.953 (inactive); normalized growth (locus YJL129C, strain trk1, stronger effect = lower value): 0.776 (active); normalized growth (locus YJL134W, strain LCB3, stronger effect = lower value): 0.949 (inactive); normalized growth (locus YJL154C, strain vps35, stronger effect = lower value): 0.969 (inactive); normalized growth (locus YJL164C, strain tpk1, stronger effect = lower value): 0.876 (active); normalized growth (locus YJL166W, strain qcr8, stronger effect = lower value): 0.654 (active); normalized growth (locus YJL168C, strain set2, stronger effect = lower value): 0.948 (inactive); normalized growth (locus YJL187C, strain SWE1 (second series), stronger effect = lower value): 0.773 (active); normalized growth (locus YJR043C, strain POL32, stronger effect = lower value): 0.731 (active)
